Data on 35 molecules can be found in PubChem BioAssay (Tox21).

Each structure is given as a SMILES string. Where “and” joins values, the source holds several entries; their conditions need not be identical. Identical values can stand only once. Results filed as inconclusive are left out. Some compounds were tested as several samples or in several runs, with calls that do not always agree. Calls of active or inactive are those of the source. Unless noted, calls come from the whole dose curve; as a rule, active = well fitted curve in the direction sought with a large enough effect in the repeat runs; inconclusive = weak or mixed curves; inactive = no such curve, though single readings can be large; an effect the other way counts as inactive or inconclusive.

A short description of test [1]: qHTS assay to identify small molecule antagonists of the glucocorticoid receptor (GR) signaling pathway - cell viability counter screen (AID 720693). Note: nearly all actives have a fitted effect of over 55% in size.
Test [2] is described as follows: qHTS assay for identifying genotoxic compounds that show differential cytotoxicity against isogenic chicken DT40 cell lines with known DNA damage response pathways - Rev3 mutant cell line (AID 743014). Note: nearly all actives have a fitted effect of over 55% in size. Note: potency is the fitted concentration of half-maximal effect.
Test [3] is described as follows: qHTS assay for identifying genotoxic compounds that show differential cytotoxicity against isogenic chicken DT40 cell lines with known DNA damage response pathways - Rad54/Ku70 mutant cell line (AID 743015). Note: nearly all actives have a fitted effect of over 60% in size. Note: potency is the fitted concentration of half-maximal effect.
Test [4] in a line: qHTS assay to identify small molecule antagonists of the androgen receptor (AR) signaling pathway - cell viability counter screen (AID 743033; note: nearly all actives have a fitted effect of over 45% in size; note: potency is the fitted concentration of half-maximal effect).
Test [5] can be described thus: qHTS assay to identify small molecule antagonists of the androgen receptor (AR) signaling pathway using the MDA cell line - cell viability counter screen (AID 743041; note: nearly all actives have a fitted effect of over 45% in size; note: potency is the fitted concentration of half-maximal effect). A digest of the protocol:
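R1881-driven MDA-kb2 AR-luc cells, 3,000/well, were dosed with library compounds for 16 h; cell health came from CellTiter-Fluor fluorescence in the reporter wells.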

For test [6], the target named is Androgen receptor (Homo sapiens) (UniProt P10275). The test can be described thus: qHTS assay to identify small molecule antagonists of the androgen receptor (AR) signaling pathway (AID 743035; active = well fitted inhibition curve with a large enough effect in the signal ratio in the repeat runs, not every such curve was filed as active; the % refers to the signal ratio). A digest of the protocol: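 Beta-lactamase FRET read (2 h RT incubation with LiveBLAzer B/G) following 16 h of compound plus R1881 treatment of AR-UAS-bla HEK293 cells, which had been pre-incubated 4 h at 37C.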

Test [7] has the same target. The test can be described thus: qHTS assay to identify small molecule agonists of the androgen receptor (AR) signaling pathway (AID 743036; active = well fitted activation curve with a large enough effect in the signal ratio in the repeat runs, with a control signal flat, not every such curve was filed as active; the % refers to the signal ratio). A digest of the protocol: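 HEK293 cells stably carrying a UAS-driven beta-lactamase reporter (GeneBLAzer AR-UAS-bla-GripTite) were plated at 2,000 cells/well, rested 4 h at 37C, then exposed to compounds in DMSO for 16 h. LiveBLAzer B/G FRET substrate was added for 2 h at room temperature; fluorescence read.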

Test [8] has the same target. Kind of test: qHTS assay to identify small molecule agonists of the androgen receptor (AR) signaling pathway using the MDA cell line (AID 743040; note: nearly all actives have a fitted effect of over 20% in size). Summed up:
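After a 5 h incubation at 37C and 0% CO2, MDA-kb2 reporter cells were dosed with compounds in DMSO and kept 16 h under the same conditions. Luciferase activity was then read as luminescence with ONE-Glo.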

For test [9] the target is unchanged. The test can be described thus: qHTS assay to identify small molecule antagonists of the androgen receptor (AR) signaling pathway using the MDA cell line (AID 743042; note: nearly all actives have a fitted effect of over 55% in size). A digest of the protocol:
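Antagonist mode: compounds plus R1881 agonist added to MDA-kb2 AR-luc cells, incubated 16 h at 37C. Luciferase reporter luminescence quantified, with multiplexed CellTiter-Fluor readout for cell viability.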

Test [10] in a line: qHTS assay for identifying genotoxic compounds that show differential cytotoxicity against isogenic chicken DT40 cell lines with known DNA damage response pathways - wild type cell line (AID 743012). Note: nearly all actives have a fitted effect of over 60% in size. Note: potency is the fitted concentration of half-maximal effect. Summed up: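 First, wild type DT40 cells were plated at 300 per well and equilibrated about 0.5 h at 37 C/5% CO2. Next, compounds in DMSO were added and exposure lasted 40 h. Finally, CellTiter-Glo was added for 30 min at room temperature and luminescence recorded.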

Androgen receptor (Homo sapiens), sequence (P10275 whole entry, looked up): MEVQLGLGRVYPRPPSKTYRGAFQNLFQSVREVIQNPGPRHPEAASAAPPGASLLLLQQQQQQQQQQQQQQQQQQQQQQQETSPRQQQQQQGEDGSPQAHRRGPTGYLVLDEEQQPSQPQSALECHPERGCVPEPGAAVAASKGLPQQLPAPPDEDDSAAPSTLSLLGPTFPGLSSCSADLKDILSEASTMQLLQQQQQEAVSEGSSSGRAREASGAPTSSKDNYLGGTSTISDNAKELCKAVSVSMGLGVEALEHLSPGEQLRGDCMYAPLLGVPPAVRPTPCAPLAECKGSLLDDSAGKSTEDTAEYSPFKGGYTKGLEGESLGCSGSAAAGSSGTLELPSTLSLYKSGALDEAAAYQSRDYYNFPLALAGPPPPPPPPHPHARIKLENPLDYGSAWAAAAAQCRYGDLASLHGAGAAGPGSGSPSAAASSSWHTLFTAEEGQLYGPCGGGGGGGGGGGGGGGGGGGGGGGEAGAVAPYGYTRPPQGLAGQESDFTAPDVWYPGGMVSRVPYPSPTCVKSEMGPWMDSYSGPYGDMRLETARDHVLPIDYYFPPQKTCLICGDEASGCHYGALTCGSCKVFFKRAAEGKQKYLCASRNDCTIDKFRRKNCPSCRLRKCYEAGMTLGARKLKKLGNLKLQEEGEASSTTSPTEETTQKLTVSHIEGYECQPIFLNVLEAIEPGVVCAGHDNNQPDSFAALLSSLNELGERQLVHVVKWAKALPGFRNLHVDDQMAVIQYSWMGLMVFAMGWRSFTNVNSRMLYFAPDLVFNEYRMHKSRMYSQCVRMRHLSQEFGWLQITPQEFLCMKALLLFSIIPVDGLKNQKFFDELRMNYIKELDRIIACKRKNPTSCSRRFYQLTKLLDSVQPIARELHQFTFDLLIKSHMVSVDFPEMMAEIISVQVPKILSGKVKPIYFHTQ

`CCOC(=O)C1OC1c1ccccc1` (stereo unspecified): the Potency result in test [1], in test [2], in test [3], in test [4] and in test [5] was “inactive” throughout.
Turning to `CCOC(=O)[C@H](CCc1ccccc1)N[C@@H](C)C(=O)N1Cc2ccccc2C[C@H]1C(=O)O`, the Potency result in [1], in [3], in [4] and in test [5] was “inactive” each time. Also, the Potency entry in [2] is “inactive and 61.6 µM (active)”.
As for `CC(C)NCC(O)COc1cccc2ccccc12` (stereo unspecified), the Potency result in test [1], in test [4] and in test [5] was “inactive” in each case. For the same molecule, the Potency in test [3] is 61.8 µM (active) and inactive.
In the case of `Oc1ccc2ccccc2c1N=Nc1ccccc1`, the Potency entry in test [1], in test [2], in test [3], in [4] and in [5] was “inactive” in each case.
On to `O=C(c1cc(O)c(O)c(O)c1)c1ccc(O)c(O)c1O`, for which the Potency result in test [1], in [4] and in [5] was “inactive” throughout. In addition, the Potency was 30.5 µM (active) and 13.7 µM (active) in test [2]; 30.5 µM (active) and 13.7 µM (active) in test [3].
Turning to `CCCCCCOC(C)=O`, the Potency result in test [1], in test [4] and in test [5] was “inactive” each time. For the same molecule, in test [3], the Potency is 61.1 µM (active).
Take `CC1(C)CC(N=C=O)CC(C)(CN=C=O)C1` (stereo unspecified): the Potency entry in [1], in test [3], in test [4] and in test [5] was “inactive” each time.
With `CC1CC(OC(=O)c2ccccc2O)CC(C)(C)C1` (stereo unspecified), the Potency result in test [1], in [3], in [4] and in test [5] was “inactive” in each case.
As for `CCCCCCCCCCCCOCC1CO1` (stereo unspecified), the Potency entry in [1], in test [2], in [3], in test [4] and in test [5] was “inactive” in each case.
For `CCCCOCCO`, the Potency result in test [1], in test [3], in test [4] and in [5] was “inactive” each time.
With `CCCCCCCCCC(=O)O`, the Potency result in test [1] and in test [5] was “inactive” each time. Further, the Potency in test [3] was 61.2 µM (active) and inactive; in test [4], “inactive and 55 µM (active)”. The molecule was called inactive in test [6], in test [7], in test [8] and in test [9].
Regarding `CN(C)c1ccc(C(=N)c2ccc(N(C)C)cc2)cc1`, the Potency result in [1] was “inactive”. Moreover, the Potency in [2] was 2.4 µM (active) and 8.31 µM (active); in test [3], 3.81 µM (active) and 11.7 µM (active); in test [4] it was 34.2 µM (active) and 37.4 µM (active); in [5], 60.4 µM (active).
With `COCC(C)O` (stereo unspecified), the Potency result in [1], in test [3], in [4] and in test [5] was “inactive” in each case.
Turning to `CS(=O)(=O)Nc1ccc([N+](=O)[O-])cc1Oc1ccccc1`, the Potency result in test [1], in [2], in test [3], in test [4] and in test [5] was “inactive” throughout.
For `CC1(C)O[C@@H]2C[C@H]3[C@@H]4C[C@H](F)C5=CC(=O)CC[C@]5(C)[C@H]4[C@@H](O)C[C@]3(C)[C@]2(C(=O)CO)O1`, the Potency result in [1], in [3], in test [4] and in [5] was “inactive” each time.
On to `CC(C)n1c(/C=C/[C@@H](O)C[C@@H](O)CC(=O)O)c(-c2ccc(F)cc2)c2ccccc21`, for which the Potency entry in test [1] and in [5] was “inactive” throughout. The Potency is 9.4 nM (active) and 3.06 µM (active) in test [2]; 3.35 µM (active) and 8.63 µM (active) in [3].
As for `CCCCC(CC)COC(=O)CCCCCCCC(=O)OCC(CC)CCCC` (stereo unspecified), the Potency result in test [1], in test [2], in test [3], in test [4] and in test [5] was “inactive” throughout.
Regarding `C=C(C)C(=O)OCCC[Si](OC)(OC)OC`, the Potency entry in test [10], in test [2], in test [3], in test [4] and in test [5] was “inactive” throughout.
For `CC(=O)[C@@]1(O)CC[C@H]2[C@@H]3CCC4=CC(=O)CC[C@]4(C)[C@H]3CC[C@@]21C`, the Potency entry in test [1], in [4] and in test [5] was “inactive” each time. In addition, the Potency result in test [2] was “inactive and 17.2 µM (active)”; in [3], 24.3 µM (active).
Consider `Oc1ccc2ccccc2c1`, for which the Potency entry in [1], in test [3], in test [4] and in test [5] was “inactive” throughout. The call in [7], in test [8] and in [9] was inactive.
`ClC1=C(Cl)C(Cl)(Cl)C(Cl)=C1Cl`: the Potency entry in [1], in test [4] and in test [5] was “inactive” in each case. For the same molecule, the Potency entry in [3] is “inactive and 770 nM (active)”.
For the molecule `O=[N+]([O-])c1cc(N(CCO)CCO)ccc1NCCO`, the Potency entry in test [1] and in test [4] was “inactive” throughout. Also, the molecule was called inactive in test [6], in test [7] and in test [8].
For the molecule `COCC(=O)O`, the Potency entry in test [1], in [2], in test [3], in [4] and in [5] was “inactive” each time.
With `CCCCCCC(C)(C)S`, the Potency entry in test [1], in test [3], in test [4] and in [5] was “inactive” throughout.
For the molecule `Cc1cc(=O)[nH]c(C(C)C)n1`, the Potency result in test [1], in test [3], in [4] and in test [5] was “inactive” in each case. Also, the call in [6], in test [7], in test [8] and in [9] was inactive.
In the case of `NC(=O)NNc1ccccc1`, the Potency entry in [1], in [4] and in test [5] was “inactive” each time.
Regarding `O=C1O[C@H](CO)[C@@H](O)[C@H](O)[C@H]1O`, the Potency result in test [1], in test [3], in test [4] and in test [5] was “inactive” each time.
Turning to `CCCCOCCOCCOC(=O)CCCCC(=O)OCCOCCOCCCC`, the Potency result in test [1], in test [2], in test [3], in test [4] and in test [5] was “inactive” throughout.
On to `C=C1CC[C@H](O)CC1=C/C=C1\CCC[C@]2(C)[C@@H]([C@H](C)/C=C/[C@H](C)C(C)C)CC[C@@H]12`, for which the Potency in test [10] was 10.6 µM (active) and 13.6 µM (active) and 30.6 µM (active); in test [3] it was 13.3 µM (active) and 13.6 µM (active) and 27.3 µM (active); in test [4], “inactive and 43.3 µM (active)”. The Potency entry in test [5] was “inactive”.
In the case of `CCC(=O)O`, the Potency entry in test [1], in test [3], in test [4] and in test [5] was “inactive” each time.
In the case of `CCCCC(CC)COC(C)=O` (stereo unspecified), the Potency entry in [1], in test [2], in test [3], in [4] and in test [5] was “inactive” throughout.
With `CCc1ccccc1O`, the Potency result in test [1], in [3], in [4] and in test [5] was “inactive” throughout.
For the molecule `NCc1cccc(CN)c1`, the Potency entry in [1], in test [2], in test [3], in test [4] and in test [5] was “inactive” in each case.
`COC(=O)c1ccccc1O`: the Potency result in [1], in [2], in [3], in [4] and in [5] was “inactive” throughout.
Take `CC(C)Cc1ccccc1`: the Potency result in [1], in test [3], in test [4] and in test [5] was “inactive” each time.
